These results are taken from PubChem BioAssay (Tox21).

A short description of experiment [1]: Nuclear factor erythroid 2-related factor 2/antioxidant responsive element (Nrf2/ARE) small molecule agonists: qHTS cell viability counter screen in human keratinocytes (AID 1919968; active = well fitted curve in the direction sought with a large enough effect in the repeat runs; an effect the other way counts as inactive or inconclusive; note: nearly all actives have a fitted effect of over 55% in size; note: potency is the fitted concentration of half-maximal effect). The method in brief: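 Fluorescence read-out from CellTiter-Fluor after 1 h at 37 C. Wells held HaCaT-derived ARE-luciferase reporter cells (1,500/well) treated 23 h with DMSO-dissolved compounds. Run in the same wells as the luciferase agonist read.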

A short description of experiment [2]: Nuclear factor erythroid 2-related factor 2/antioxidant responsive element (Nrf2/ARE) small molecule agonists: luciferase reporter gene qHTS assay in human keratinocytes (AID 1919969; note: nearly all actives have a fitted effect of over 35% in size; note: potency is the fitted concentration of half-maximal effect). (A reporter such as luciferase makes a cellular process visible.)
In experiment [3] the target is Gonadotropin-releasing hormone receptor (Homo sapiens) (UniProt P30968). Nature of the experiment: Human gonadotropin-releasing hormone receptor (GnRHR) small molecule agonists, calcium flux assay in GnRHR-HEK293 cells (AID 1920063). Note: nearly all actives have a fitted effect of over 35% in size. In outline: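 Calcium-dye fluorescence, Ex/Em=480/540, recorded every 1 sec over 3 min after compound addition to GnRHR-HEK293 cells. Cells had been seeded 18 hours earlier and dye-loaded for 1 hour at 37 C. Fifteen concentrations, triplicates.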
(A change in cytosolic calcium serves as a functional read-out for many receptors and channels.)

Experiment [4] addresses KiSS-1 receptor (Homo sapiens) (UniProt Q969F8). Nature of the experiment: Human kisspeptin (KISS1R) small molecule agonists, calcium flux assay in KISS1R-HEK293 cells (AID 1920064; active = well fitted curve in the direction sought with a large enough effect in the repeat runs; an effect the other way counts as inactive or inconclusive). The method in brief: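 Calcium flux read-out: kinetic fluorescence at Ex/Em=480/540, 1 s intervals over 3 min, after pin-tool compound addition to dye-loaded KISS1R-HEK293 cells. Fifteen concentrations, triplicates.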

Experiment [5] is described as follows: G protein-coupled receptor (GPCR) small molecule agonists, calcium flux assay: HEK293 wild type cell line counter screen (AID 1920065). The method in brief: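 Agonist mode; 18 h seeding at 37 C, 1 h dye load at 37 C; compounds pinned from DMSO, ATP as positive control; kinetic fluorescence 480/540 nm, 3 min, 1 s reads; 15 concentrations, triplicate.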
The nature of experiment [6]: p53 small molecule agonists, cell-based qHTS assay with human liver microsomes: qHTS cell viability counter screen (AID 1963579). Note: nearly all actives have a fitted effect of over 45% in size. Note: potency is the fitted concentration of half-maximal effect. The method in brief: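 In this multiplexed counter screen, the reporter plates were subsequently treated with CellTiter-Glo so that cell viability, reflected by luminescence, could be recorded for p53RE-bla cells dosed 16 h with compounds under microsomal activation (HLM and NADPH).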
A general note: Quantitative high-throughput screening tests each substance at several concentrations.

A short description of experiment [7]: p53 small molecule agonists, cell-based qHTS assay with rat liver microsomes: qHTS cell viability counter screen (AID 1963580). Note: nearly all actives have a fitted effect of over 45% in size. Note: potency is the fitted concentration of half-maximal effect. In outline: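 After the beta-lactamase ratio was read, CellTiter-Glo was added to the same wells and luminescence measured at 30 min; cells had been treated 16 h at 37 C with compounds, rat liver microsomes and NADPH (0.5 mg/mL final each).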

A short description of experiment [8]: p53 small molecule agonists, cell-based qHTS assay: qHTS cell viability counter screen (AID 1963581). Note: nearly all actives have a fitted effect of over 45% in size. In outline: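 Cytotoxicity read-out: ATP-based luminescence (CellTiter-Glo, 30 min RT) measured in the same wells as the p53 reporter assay, HCT-116 p53RE-bla cells, 16 h compound exposure at 37 C.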
Experiment [9] in a line: p53 small molecule agonists, cell-based qHTS assay (AID 1963582; active = well fitted activation curve with a large enough effect in the signal ratio in the repeat runs, not every such curve was filed as active; the % refers to the signal ratio). The method in brief:
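Fluorescence intensity read-out of a beta-lactamase reporter under a p53 response element. Cells were exposed to DMSO-dissolved compounds for 16 h at 37 C, then developed with FRET substrate for 2 h at RT.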

Experiment [10] deals with 5-hydroxytryptamine receptor 2A (Homo sapiens) (UniProt P28223). Nature of the experiment: 5-hydroxytryptamine receptor 2A (HTR2A) small molecule antagonists, cell-based qHTS assay (AID 1963586). Note: nearly all actives have a fitted effect of over 45% in size. Note: potency is the fitted concentration of half-maximal effect. In outline: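 CHO cells stably expressing human HTR2A were plated for 18 h at 37 C, then loaded with calcium dye for 1 h. Compounds were preincubated 5 min at room temperature before DOI (4 nM solution) was added. Kinetic fluorescence was read for 3 min.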

Experiment [11] concerns the target Muscarinic acetylcholine receptor M1 (Homo sapiens) (UniProt P11229). Nature of the experiment: Cholinergic receptor muscarinic 1 (CHRM1) small molecule antagonists, cell-based qHTS assay (AID 1963588). Note: nearly all actives have a fitted effect of over 40% in size. In outline: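 Compounds were tested at 15 concentrations in three independent runs. Dye-loaded CHRM1-CHO cells were exposed 5 min at room temperature before stimulation by acetylcholine added at 50nM. Intracellular calcium was read kinetically on FDSS for 3 min.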

Experiment [12] has the same target. Nature of the experiment: Cholinergic receptor muscarinic 1 (CHRM1) small molecule agonists, cell-based qHTS assay (AID 1963589). Note: nearly all actives have a fitted effect of over 35% in size. In outline:
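Calcium flux read-out: kinetic fluorescence at 1 sec intervals after pin-tool compound addition to dye-loaded CHRM1-CHO cells (human M1). Agonist mode; 15 concentrations tested in triplicate independent runs.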

Experiment [13] is described as follows: cAMP Responsive Elements (CRE) small molecule agonists, cell-based qHTS assay (AID 1963590). The method in brief:
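Beta-lactamase reporter readout: LiveBLAzer B/G FRET substrate, 2 h at room temperature, added after 3 h compound treatment of CRE-bla HEK 293T cells at 37 C/5% CO2.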

A short description of experiment [14]: cAMP Responsive Elements (CRE) small molecule antagonists, cell-based qHTS assay (AID 1963591; active = well fitted inhibition curve with a large enough effect in the signal ratio in the repeat runs, not every such curve was filed as active; the % refers to the signal ratio). In outline:
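HEK293T CRE-bla; 18 h preincubation; compound pin-transfer; NKH477 0.25 uM final, 3 h, 37 C; LiveBLAzer FRET substrate 2 h RT.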

For experiment [15], the target named is Beta-2 adrenergic receptor (Homo sapiens) (UniProt P07550). Nature of the experiment: Adrenergic beta2 receptor (ADRB2) small molecule antagonists, cell-based qHTS assay (AID 1963592). Note: series mostly up to about 92 µM; nearly all actives have a fitted effect of over 50% in size. In outline: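 Assay format: CHO-ADRB2 cells, 18-20hr seeding at 37C/5% CO2, then compound plus 1nM isoproterenol agonist mix for 0.5hr RT. Homogeneous time-resolved fluorescence cAMP detection after 1hr, expressed as 665/615 nm ratio.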

Experiment [16] deals with D(2) dopamine receptor (Homo sapiens) (UniProt P14416). Nature of the experiment: Dopamine D2 receptor (DRD2) small molecule agonists, cell-based qHTS assay (AID 1963594). Note: nearly all actives have a fitted effect of over 35% in size. The method in brief:
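HEK293 cells stably expressing human DRD2, pre-treated with PDE inhibitor Ro20-1724 (0.1 mM final) and compound 10 min at room temperature, then stimulated with NKH477 (200nM […]) for 30 min. cAMP read by HTRF (665/620 nm).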

For experiment [17] the target is unchanged. Kind of experiment: Dopamine D2 receptor (DRD2) small molecule antagonists, cell-based qHTS assay (AID 1963595; active = well fitted inhibition curve with a large enough effect in the signal ratio in the repeat runs, with a control signal flat; the % refers to the signal ratio). In outline: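 HTRF cAMP read-out at 665 and 620 nm emission (340 nm excitation). Antagonist mode: compounds were tested against 12 nM quinpirole in DRD2-HEK293 cells, with 200 nM NKH477 raising cAMP and 0.1 mM Ro20-1724 blocking its breakdown.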

The target of experiment [18] is 5-hydroxytryptamine receptor 2A (Homo sapiens) (UniProt P28223). Kind of experiment: 5-hydroxytryptamine receptor 2A (HTR2A) small molecule agonists, cell-based qHTS assay (AID 1963587). Note: nearly all actives have a fitted effect of over 30% in size. The method in brief: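 CHO cells stably expressing human HTR2A, plated 18 h, loaded with calcium dye 1 h at 37 C. Agonist mode: compounds added and intracellular calcium fluorescence recorded kinetically for 2 min at 1 sec intervals.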

The target of experiment [19] is Beta-2 adrenergic receptor (Homo sapiens) (UniProt P07550). Nature of the experiment: Adrenergic beta2 receptor (ADRB2) small molecule agonists, cell-based qHTS assay (AID 1963593).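 Note: CHO cells stably overexpressing human ADRB2.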 In outline:
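CHO cells stably over-expressing ADRB2 were plated overnight at 37C, then dosed with compounds plus a stimulation mix containing 100uM IBMX and 25uM Ro-20-1724 for 0.5hr at room temperature. cAMP was measured by HTRF competition, 1hr.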

Experiment [20] can be described thus: p53 small molecule agonists, cell-based qHTS assay with human liver microsomes (AID 1963577).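 Note: p53 response element beta-lactamase reporter cells with liver microsomes plus NADPH.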 In outline: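 16 h, 37 C exposure of p53RE-bla cells to compounds with human liver microsomes and NADPH (0.5 mg/mL final each); detection via LiveBLAzer mixture, 2 h dark at room temperature.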

“And” between values parts separate entries of the source, which are not always exact repeats. Equal values may be shown once. Inconclusive results are not listed. Some compounds were tested as several samples or in several runs, with calls that do not always agree. The source made the active and inactive calls. Unless noted, calls come from the whole dose curve.

Muscarinic acetylcholine receptor M1 (Homo sapiens), sequence (P11229 whole entry, looked up): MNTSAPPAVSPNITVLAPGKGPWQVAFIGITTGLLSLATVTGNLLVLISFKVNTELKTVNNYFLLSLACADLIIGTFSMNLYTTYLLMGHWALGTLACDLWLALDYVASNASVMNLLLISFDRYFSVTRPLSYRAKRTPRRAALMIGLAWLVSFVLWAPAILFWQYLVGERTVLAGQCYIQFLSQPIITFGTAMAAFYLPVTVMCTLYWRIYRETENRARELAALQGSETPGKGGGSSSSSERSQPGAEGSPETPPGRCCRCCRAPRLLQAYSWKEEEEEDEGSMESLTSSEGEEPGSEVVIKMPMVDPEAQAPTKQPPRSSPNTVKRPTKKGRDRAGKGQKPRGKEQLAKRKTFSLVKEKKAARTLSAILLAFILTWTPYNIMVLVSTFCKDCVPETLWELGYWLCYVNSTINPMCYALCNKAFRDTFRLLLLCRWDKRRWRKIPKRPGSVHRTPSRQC
D(2) dopamine receptor (Homo sapiens), sequence (P14416 whole entry, looked up): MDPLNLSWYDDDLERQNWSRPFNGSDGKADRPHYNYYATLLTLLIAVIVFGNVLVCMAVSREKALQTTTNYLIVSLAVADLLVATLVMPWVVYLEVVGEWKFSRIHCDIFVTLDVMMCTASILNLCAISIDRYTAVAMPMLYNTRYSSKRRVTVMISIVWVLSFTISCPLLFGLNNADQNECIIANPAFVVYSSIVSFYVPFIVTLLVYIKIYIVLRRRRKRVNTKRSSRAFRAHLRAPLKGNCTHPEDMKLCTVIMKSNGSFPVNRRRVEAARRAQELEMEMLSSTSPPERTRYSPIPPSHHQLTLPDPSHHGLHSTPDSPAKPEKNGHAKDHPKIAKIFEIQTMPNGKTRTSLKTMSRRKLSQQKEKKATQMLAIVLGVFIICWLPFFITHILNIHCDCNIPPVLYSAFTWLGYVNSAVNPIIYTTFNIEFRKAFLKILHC
KiSS-1 receptor (Homo sapiens), sequence (Q969F8 whole entry, looked up): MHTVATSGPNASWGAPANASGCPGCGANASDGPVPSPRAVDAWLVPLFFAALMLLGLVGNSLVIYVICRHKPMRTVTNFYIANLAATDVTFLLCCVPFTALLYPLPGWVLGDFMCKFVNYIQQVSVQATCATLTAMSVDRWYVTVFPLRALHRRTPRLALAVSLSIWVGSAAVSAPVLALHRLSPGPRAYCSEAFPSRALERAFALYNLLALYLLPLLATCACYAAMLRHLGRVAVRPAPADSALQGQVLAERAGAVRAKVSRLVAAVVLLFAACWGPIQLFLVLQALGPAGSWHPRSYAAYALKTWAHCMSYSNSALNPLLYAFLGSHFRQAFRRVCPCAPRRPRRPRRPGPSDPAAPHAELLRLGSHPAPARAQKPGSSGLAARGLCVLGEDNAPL
Beta-2 adrenergic receptor (Homo sapiens), sequence (P07550 whole entry, looked up): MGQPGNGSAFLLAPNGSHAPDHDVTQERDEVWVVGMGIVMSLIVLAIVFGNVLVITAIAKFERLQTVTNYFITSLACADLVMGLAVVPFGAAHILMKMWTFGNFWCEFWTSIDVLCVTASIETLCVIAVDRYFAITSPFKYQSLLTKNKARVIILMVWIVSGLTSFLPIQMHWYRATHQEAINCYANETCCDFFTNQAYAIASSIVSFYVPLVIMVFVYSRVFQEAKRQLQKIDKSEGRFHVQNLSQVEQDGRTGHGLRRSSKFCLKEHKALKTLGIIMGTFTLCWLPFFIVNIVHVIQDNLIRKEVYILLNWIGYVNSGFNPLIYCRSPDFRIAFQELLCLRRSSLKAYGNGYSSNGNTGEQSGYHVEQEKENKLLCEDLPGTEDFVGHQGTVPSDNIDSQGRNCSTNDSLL
5-hydroxytryptamine receptor 2A (Homo sapiens), sequence (P28223 whole entry, looked up): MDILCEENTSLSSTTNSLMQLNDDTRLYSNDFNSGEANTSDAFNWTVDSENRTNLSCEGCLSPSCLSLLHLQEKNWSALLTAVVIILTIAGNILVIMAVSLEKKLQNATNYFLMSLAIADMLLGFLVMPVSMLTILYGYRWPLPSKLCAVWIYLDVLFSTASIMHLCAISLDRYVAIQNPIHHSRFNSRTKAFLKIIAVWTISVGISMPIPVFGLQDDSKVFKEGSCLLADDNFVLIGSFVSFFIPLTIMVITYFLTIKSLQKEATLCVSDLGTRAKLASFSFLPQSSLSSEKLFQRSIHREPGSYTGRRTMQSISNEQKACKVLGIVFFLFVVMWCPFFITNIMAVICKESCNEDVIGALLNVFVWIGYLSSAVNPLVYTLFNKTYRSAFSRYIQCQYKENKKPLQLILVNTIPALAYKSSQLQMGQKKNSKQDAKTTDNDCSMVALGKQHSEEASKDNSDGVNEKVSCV
Gonadotropin-releasing hormone receptor (Homo sapiens), sequence (P30968 whole entry, looked up): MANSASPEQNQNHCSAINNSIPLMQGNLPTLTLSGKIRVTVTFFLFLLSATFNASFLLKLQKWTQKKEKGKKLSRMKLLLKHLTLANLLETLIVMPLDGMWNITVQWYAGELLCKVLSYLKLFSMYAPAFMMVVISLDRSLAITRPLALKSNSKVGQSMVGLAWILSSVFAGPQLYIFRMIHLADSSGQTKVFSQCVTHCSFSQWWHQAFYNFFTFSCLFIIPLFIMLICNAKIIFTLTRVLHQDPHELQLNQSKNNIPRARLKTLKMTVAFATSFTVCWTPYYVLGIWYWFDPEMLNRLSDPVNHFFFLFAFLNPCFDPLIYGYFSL

Turning to `NC(=O)NC(N)=O`, the Potency entry in experiment [1], in [2], in [3], in experiment [4], in [5] and in experiment [6] was “inactive” each time. In addition, the Potency result in experiment [7], in experiment [8], in [9], in experiment [10], in experiment [11] and in [12] was “inactive” throughout. Moreover, the Potency result in [13], in experiment [14], in experiment [15], in experiment [16] and in experiment [17] was “inactive” throughout.
On to `CCCCOCCOC(=O)c1ccccc1C(=O)OCCOCCCC`, for which the Potency in experiment [1] is 47.5 µM (active) and inactive; in [2], 23.8 µM (active) and 68.6 µM (active). Moreover, the Potency entry in [3], in experiment [4], in experiment [5], in [6], in [7] and in experiment [8] was “inactive” in each case. Moreover, the Potency entry in experiment [9], in [10], in experiment [18], in [11], in experiment [12] and in experiment [13] was “inactive” in each case. In addition, the Potency entry in [14], in experiment [15], in experiment [19], in [16] and in experiment [17] was “inactive” in each case.
With `O=C(OCc1ccccc1)c1ccc(O)cc1`, the Potency entry in experiment [1], in experiment [3], in experiment [4], in experiment [5], in [20] and in [7] was “inactive” throughout. The Potency result in [8], in experiment [9], in experiment [18], in experiment [11], in [12] and in [13] was “inactive” throughout. For the same molecule, the Potency entry in [14], in experiment [15], in experiment [19], in [16] and in [17] was “inactive” each time. In addition, the Potency is 68.6 µM (active) and 13.3 µM (active) in experiment [2]; 33.4 µM (active) in experiment [10].
As to `O=C(O)c1ccccc1Nc1cccc(C(F)(F)F)c1`, the Potency entry in experiment [1], in experiment [3], in experiment [4], in [5], in experiment [20] and in experiment [7] was “inactive” each time. Further, the Potency result in experiment [10], in experiment [18], in experiment [11], in [12], in [14] and in [15] was “inactive” in each case. Moreover, the Potency entry in [19], in experiment [16] and in experiment [17] was “inactive” throughout. The Potency is 13.7 µM (active) and inactive in [2]; 40.8 µM (active) and inactive in experiment [6].
Take `Oc1ccc(Cc2ccccc2O)cc1`: the Potency result in experiment [1], in experiment [2], in [3], in [4], in experiment [5] and in [20] was “inactive” throughout. The Potency entry in experiment [8], in experiment [9], in experiment [10], in experiment [11], in experiment [12] and in experiment [13] was “inactive” each time. The Potency result in [14], in experiment [15], in experiment [19], in [16] and in experiment [17] was “inactive” in each case. The Potency in experiment [7] was 36.8 µM (active) and inactive.
As to `Oc1ccc(O)cc1`, the Potency entry in experiment [1], in experiment [3], in experiment [4], in [5], in experiment [20] and in [7] was “inactive” in each case. For the same molecule, the Potency entry in experiment [8], in experiment [9], in experiment [10], in experiment [18], in experiment [11] and in experiment [12] was “inactive” in each case. Moreover, the Potency entry in experiment [14], in [15], in [19], in experiment [16] and in experiment [17] was “inactive” throughout. Besides, the Potency in [2] was 60.8 µM (active) and 61.1 µM (active) and 21.1 µM (active).
On to `CC(=O)CCC(=O)O`, for which the Potency result in experiment [1], in [2], in [3], in [4], in experiment [5] and in [6] was “inactive” throughout. For the same molecule, the Potency entry in [7], in experiment [8], in experiment [10], in experiment [11], in experiment [12] and in experiment [13] was “inactive” in each case. For the same molecule, the Potency entry in [14], in [19], in experiment [16] and in experiment [17] was “inactive” throughout.
